NS1 function inh: blocks influenza NS1 protein function | Potency, µM (series often up to 46.1 µM) | hit rate 0.4% among 270,000 | AID 2326; calls by dose curve; note: actives are rising curves; nearly all actives have a fitted effect of over 50% in size
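Recovery from NS1-induced slow growth read by OD600 in budding yeast switched to galactose assay medium (pH 6.0, -URA) at 1:100 dilution. Compound 23 nl per well; the matching strain lacking NS1 serves as control.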
CHX counter: counter-screen hit for Shiga toxin inhibitors, cycloheximide; cell reporter, cycloheximide protein synthesis inhibition counterscreen; max response, %; hit rate 12% among 300,000; in the data active = max response mostly above about 13%, no sharp cut-off; inactive = mostly below about 14%; note: read at 38.3 µM for the half of the compounds with a filed dose
Pf growth 96h: P. falciparum growth inhibition at 96 hours; Potency, µM (titrated, usually from 28.7 µM), usual class: inhibitors; hit rate 6.9% among 320,000; P. falciparum luciferase reporter growth, 96 h
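P. falciparum expressing integrated firefly luciferase, in erythrocytes at 2% hematocrit, 0.05% parasitemia, incubated with compounds 96 h at 37 C, 5% CO2. Growth inhibition read as loss of luminescence; two-generation exposure targets delayed-death apicoplast inhibitors.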
Pf growth 48h: P. falciparum growth inhibition at 48 hours (one generation); hit rate 5.9% among 310,000; P. falciparum luciferase growth in erythrocytes, 48 h; Potency, µM (top dose mostly 28.7 µM), actives largely listed as inhibitors
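Luciferase-expressing P. falciparum in infected erythrocytes (2% hematocrit, 0.1% parasitemia final) in RPMI 1640/0.5% Albumax were exposed to compound for 48 hours at 37 C, 5% CO2; growth read as luminescence.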
Giardia FBPA inh: blocks Giardia fructose-bisphosphate aldolase activity; AID 2451; hit rate 0.71% among 290,000; Potency, µM (series often up to 59.6 µM), usual class: inhibitors; purified Giardia FBPA; A8B2U2; note: nearly all actives have a fitted effect of over 55% in size
Target sequence (A8B2U2 whole entry, looked up): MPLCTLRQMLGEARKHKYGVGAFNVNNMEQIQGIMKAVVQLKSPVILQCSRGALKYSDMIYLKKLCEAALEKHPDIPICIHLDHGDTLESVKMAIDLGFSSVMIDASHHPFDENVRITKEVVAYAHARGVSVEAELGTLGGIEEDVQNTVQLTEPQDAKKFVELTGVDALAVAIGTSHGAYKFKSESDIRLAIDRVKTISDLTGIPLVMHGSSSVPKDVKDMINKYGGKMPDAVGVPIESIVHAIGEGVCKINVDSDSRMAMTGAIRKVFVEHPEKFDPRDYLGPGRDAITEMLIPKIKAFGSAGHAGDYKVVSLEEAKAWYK
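Giardia FBPA (40 nM reagent) was preincubated 10 min at RT with compound (up to 57.5 uM final), then substrate plus GAPDH/TPI/NAD/arsenate coupling system with diaphorase/resazurin was added; resorufin fluorescence (525/598 nm) was read after 20 min.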
Shiga toxin inh: Shiga toxin inhibition; Vero cells, Shiga toxin protein synthesis inhibition reporter; inhibition, % at 38.7 µM; hit rate 9.2% among 290,000; AID 2315; in the data active = inhibition mostly above about 28%, no sharp cut-off; inactive = mostly below about 43%
Of the large screens only hits and unclear results are named; the others gave an inactive call. Compounds with a hit are over-represented: about 21% of the library has one in this group of screens. Unless noted, calls come from the whole dose curve; as a rule, active = well fitted curve in the direction sought with a large enough effect; inconclusive = small, poorly fitted or top-dose-only effect, or another doubt; inactive = no such curve, though single readings can be large; an effect the other way counts as inactive or inconclusive.

O=[N+]([O-])c1cccc(S(=O)(=O)NCCc2cccs2)c1	Pf growth 96h 10.4µM
Cc1cc2ccccc2c(=O)n1CC(=O)N(C)c1ccc(F)cc1	Pf growth 96h 10.4µM
Cc1ccc(S(=O)(=O)NNC(=S)NCCc2ccccc2)cc1	none
Cn1c(CCNC(=O)c2ccco2)nc2cc(NC(=O)c3ccccc3Cl)ccc21	none
Cc1noc(C)c1C(=O)N1CCC[C@@]2(CCN(C(=O)Nc3cccc(C#N)c3)C2)C1	none (no result: NS1 function inh, CHX counter, Pf growth 96h, Pf growth 48h, Shiga toxin inh)
Cc1ccc(C2(COC(=O)C(C)C)CO2)c(OC(=O)C(C)C)c1 (centres undefined)	CHX counter 10
CCOc1cc(/C=N\NC(=O)c2ccc(NC(=O)C(C)(C)C)cc2)ccc1OC(=O)c1ccc(C)cc1	none (no result: Pf growth 48h)
CCCCn1c(N)c(N(CC(C)C)C(=O)c2oc3ccc(Br)cc3c2C)c(=O)[nH]c1=O	Pf growth 48h inconclusive (no result: NS1 function inh, CHX counter, Giardia FBPA inh, Shiga toxin inh)
CCCn1c(SC(C)C(=O)NCC2CCCO2)nc2sc3c(c2c1=O)CCC3 (centres undefined)	Pf growth 96h inconclusive, Pf growth 48h 13µM (no result: NS1 function inh, CHX counter, Giardia FBPA inh, Shiga toxin inh)
O=C(c1cccs1)N1CCCc2ccccc21	none
O=C(c1cc(C(F)(F)F)cc(C(F)(F)F)c1)N1CCC[C@@]2(CCN(Cc3nccs3)C2)C1	none (no result: NS1 function inh, CHX counter, Pf growth 96h, Pf growth 48h, Shiga toxin inh)
COc1ccc(Nc2nc(N)nc(CSc3nnc(N)s3)n2)cc1	CHX counter 26 (no result: Pf growth 48h)
C=CCNc1oc(-c2ccc(OC)cc2)nc1C#N	CHX counter 43, Shiga toxin inh 78
CN1Cc2sc(NC(=S)NC(=O)c3ccccc3)c(C#N)c2CC1(C)C	CHX counter 47
CCn1cc(C(=O)OCC(=O)NCc2ccccc2Cl)c(=O)c2ccc(C)nc21	none (no result: NS1 function inh)
O=C(CN(Cc1ccccc1Cl)C(=O)CCC(=O)Nc1nccs1)NCC1CCCO1 (centres undefined)	Pf growth 96h inconclusive
COc1cc(-c2nnn(CC(=O)NC3CCS(=O)(=O)C3)n2)ccc1OCc1ccccc1 (centres undefined)	CHX counter 16.9, Shiga toxin inh 44.4
CCN(CC1CCCO1)C(=O)c1cc(COc2cc(C)c(Cl)c(C)c2)on1 (centres undefined)	CHX counter 44, Pf growth 96h 12µM, Shiga toxin inh 73
CCOC(=O)C1(CCc2ccccc2)CCN(C(=O)CN2C(=O)CSC2=O)CC1	none
CCCn1c(=O)c2ccccc2n2c(SCc3c(C(=O)OCC)oc4ccccc34)nnc12	Pf growth 48h inconclusive
O=c1c(O)c(-c2ccc(O)c(O)c2)oc2c(OC3OC(CO)C(O)C(O)C3O)c(O)cc(O)c12 (centres undefined)	none (no result: NS1 function inh, CHX counter, Pf growth 96h, Pf growth 48h, Shiga toxin inh)
C=CCNC(=O)c1cn(CC)c2cc(N3CCN(C(=O)c4ccco4)CC3)c(F)cc2c1=O	Pf growth 96h inconclusive, Pf growth 48h 7.4µM
COc1cc(O)c(C(CC(=O)N2CCCCC2)c2ccc(N(C)C)cc2)c(OC)c1 (centres undefined)	none
Cc1ccc(C(=O)CC2(O)C(=O)N(CN3CCOCC3)c3ccccc32)cc1 (centres undefined)	CHX counter 18, Pf growth 48h inconclusive, Shiga toxin inh 44
COc1ccc2c(c1OC)C(=O)OC2Nc1nc2ccccc2s1 (centres undefined)	none
CC(C)c1ccc(C2C3=C(CC(C)(C)CC3=O)NC3=C2C(=O)c2ccccc23)cc1 (centres undefined)	NS1 function inh inconclusive, Pf growth 96h 6.6µM, Pf growth 48h 9.3µM
OC[C@H]1O[C@@](CO)(O[C@H]2O[C@H](CO)[C@@H](O)[C@H](O)[C@H]2O)[C@@H](O)[C@@H]1O	none (no result: NS1 function inh, CHX counter, Giardia FBPA inh, Shiga toxin inh)
O=C(Nc1ccccc1NC(=O)NC1CCCCC1)NC1CCCCC1	CHX counter 27 (no result: Pf growth 96h)
COc1cccc(-c2ncc3ccccc3c2COC(=O)c2ccc(C(F)(F)F)cc2)c1	Pf growth 96h 2.9µM, Pf growth 48h inconclusive (no result: NS1 function inh, CHX counter, Giardia FBPA inh, Shiga toxin inh)
c1ccc(CNc2ccccn2)cc1	none
CCOc1cc(/C=C/C(=O)NCCc2ccc(S(N)(=O)=O)cc2)ccc1OCC(C)C	Pf growth 96h 0.66µM, Pf growth 48h inconclusive
Cc1[nH]c2ccccc2c1C(=O)COc1ccccc1	CHX counter 14.8
COc1ccc(C2=NOC(Cn3c(Cc4ccc(Cl)cc4)nc4c3c(=O)n(C)c(=O)n4C)C2)cc1 (centres undefined)	Pf growth 96h 13µM
O=C(Nc1ccc(-n2cnnn2)cc1)c1cc(S(=O)(=O)N2CCCC2)ccc1Cl	Pf growth 48h inconclusive (no result: NS1 function inh, CHX counter, Giardia FBPA inh, Shiga toxin inh)
CCOC(=O)C1C(c2cc(OC)c(O)c(OC)c2)NC(=S)NC1(O)C(F)(F)F (centres undefined)	none
CCCn1c(C(C)Nc2nc(-c3ccc(C)cc3)cs2)nc2ccccc21 (centres undefined)	Pf growth 96h 9.3µM, Pf growth 48h inconclusive
COCCCN1C(=O)c2ccc(C(=O)Nc3ccccc3OC)cc2C1=O	Pf growth 96h 4.7µM
Cc1ccc(NC(=O)COC(=O)CCc2c[nH]c3ccccc23)c(C)c1	none (no result: NS1 function inh, CHX counter, Giardia FBPA inh, Shiga toxin inh)
CCCCC[C@H](O)/C=C/C=C\C=C\[C@@H](O)C/C=C\CCCC(=O)O	none (no result: NS1 function inh, CHX counter, Pf growth 96h, Pf growth 48h, Shiga toxin inh)
N#C/C(=C\c1c(F)cccc1Cl)c1nn(-c2ccccc2)c(-n2cccc2)c1C#N	Pf growth 96h inconclusive, Pf growth 48h 12µM
CC1CCCC(NC(=O)C2N(CCCN3CCCC3)C(=O)C3C(C(=O)Nc4ccc(Cl)cc4)C4C=CC32O4)C1C (centres undefined)	Pf growth 96h 5.9µM, Pf growth 48h inconclusive
Cc1csc2nc(O)c(C(=O)NC3CCCCCC3)c(=O)n12	Pf growth 96h inconclusive, Pf growth 48h 12µM (no result: NS1 function inh, CHX counter, Giardia FBPA inh, Shiga toxin inh)
COc1cccc(CN(C)C(=O)c2cc(COc3ccc4ncccc4c3)on2)c1	none
Cc1ccc(-c2cn3cccnc3n2)cc1	CHX counter 28, Pf growth 96h inconclusive, Shiga toxin inh 71 (no result: NS1 function inh)
COC(=O)CNC(=O)Cn1c(=O)n(Cc2ccc(F)cc2)c(=O)c2sccc21	NS1 function inh inconclusive, Pf growth 96h 12µM
Nc1ccccc1NC1=CC(=O)CC(c2ccccc2)C1 (centres undefined)	CHX counter 22, Pf growth 96h inconclusive (no result: NS1 function inh)
COc1ccc(Nc2nnc(SC(C(=O)Nc3cc(C)ccc3C)c3ccccc3)s2)cc1 (centres undefined)	Pf growth 96h inconclusive, Pf growth 48h inconclusive (no result: NS1 function inh)
COc1ccccc1CCC(=O)Nc1nccs1	CHX counter 14 (no result: Pf growth 48h)
O=C(CN1CCc2ccccc21)NC(=O)NC1CCCCC1	none
O=S(=O)(CC(CN1CCCCC1)N1CCCCC1)c1ccc2ccccc2c1 (centres undefined)	none (no result: NS1 function inh)
CCOc1ccc(Cc2n[nH]c(=S)n2N)cc1	Giardia FBPA inh inconclusive
COCCCNC(=O)c1cc(C)nn1-c1ccccc1	none
Nc1c(C(=O)c2ccc(Cl)cc2)sc2nc3c(cc12)CCC3	CHX counter 32, Pf growth 96h inconclusive
Cc1c(C(=O)NCC2CCCO2)sc2nc(-c3ccc(F)cc3)cn12 (centres undefined)	CHX counter 32
O=S(=O)(NCc1c(Cl)cccc1Oc1ccccc1)c1ccc(F)cc1	Pf growth 96h inconclusive, Pf growth 48h 9.3µM
CCOc1cccc(=O)c2c(C)n(Cc3ccccc3)c(C)c12	Pf growth 48h inconclusive
Cc1nc(SCc2ccccc2)n[nH]1	CHX counter 13.4
OC(CNc1nc(C(F)(F)F)nc2ccccc12)c1ccccc1 (centres undefined)	Pf growth 96h inconclusive, Pf growth 48h inconclusive (no result: Giardia FBPA inh)
CCSc1nnc(NC(=O)NC(CC)(C(F)(F)F)C(F)(F)F)s1	Pf growth 96h inconclusive, Pf growth 48h 11.7µM
COCCCNC(=O)C1CCN(S(=O)(=O)c2ccc3nc4c(c(C(=O)O)c3c2)CCCCC4)CC1	none
CCN(CC)C(=O)C1CCCN(C/C=C/c2ccccc2)C1 (centres undefined)	Pf growth 96h inconclusive
